Screens from PubChem BioAssay.
Compounds with a hit are over-represented: about 19% of the library has one in this group of screens.
HT1080 IDH1KD tx: toxicity to HT-1080 IDH1 knockdown cells (counter line); HT-1080 IDH1 knockdown viability, ATP luminescence, 48 h; Potency, µM (top dose mostly 46.1 µM), actives largely listed as cytotoxic; 360,000 compounds, 2% hits
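Using the IDH1-knockdown HT-1080 line run in the same batch and compound series as the NT line, viability after 48 h at 37 °C was determined by CellTiter-Glo luminescence and expressed as % activity.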
TDP1 cell noCPT: qHTS for Inhibitors of human tyrosyl-DNA phosphodiesterase 1 (TDP1): qHTS in cells in absence of CPT; Potency, µM (titrated, usually from 46.2 µM), hits mostly inhibitors; 420,000 compounds, 15% hits; DT40 Tdp1-/- hTDP1 cells, no CPT, ATP luminescence, 48 h; also: nearly all actives have a fitted effect of over 55% in size
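No-CPT arm: Tdp1-/-;hTDP1 DT40 cells (400/well) plus compounds, incubated ≥48 hr at 37 °C. Readout CellTiter-Glo luminescence.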
DT40 TDP1 CPT: DT40-hTDP1 cell growth loss with CPT | chicken DT40 Tdp1-/-;hTDP1 cells + 20 nM CPT, ATP luminescence, 48 h | Potency, µM (titrated, usually from 46.2 µM), most hits filed as inhibitors | 420,000 compounds, 12% hits | AID 686979; also: nearly all actives have a fitted effect of over 55% in size
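Chicken DT40 Tdp1-/- cells stably complemented with human TDP1 were seeded at 400 cells/well in medium containing 20 nM camptothecin, exposed to pin-transferred compounds, and grown at 37 °C for at least 48 hr. Viability was read as ATP luminescence.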
KB-3-1 tox: KB-3-1 parental cell cytotoxicity. KB-3-1 viability, CellTiter-Glo ATP luminescence, 72 h. Potency, µM (titrated, usually from 46.1 µM), most hits filed as cytotoxic. 400,000 compounds, 1.4% hits. AID 1347075; also: nearly all actives have a fitted effect of over 60% in size
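KB-3-1 cells, DMEM (no phenol red) + 10% FBS; compound by pin transfer, 72 h, 37 °C. Readout: CellTiter-Glo luminescence after 10 min. Data normalized, curve-fitted.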
HT1080-NT tox: kills 2HG-producing HT-1080-NT fibrosarcoma cells; HT-1080-NT fibrosarcoma viability, CellTiter-Glo ATP luminescence, 48 h; Potency, µM (series often up to 46.1 µM), usual class: cytotoxic; 360,000 compounds, 1.6% hits; AID 686970;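 also: NT is the 2HG producing partner of a matched IDH1 knockdown line; nearly all actives have a fitted effect of over 55% in size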
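Toxicity toward the 2HG-producing NT line was scored as %Activity, normalised to DMSO and no-cell wells, from CellTiter-Glo luminescence after 48 hours' treatment.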
KB-V1 cytotox: kills drug-selected multidrug resistant KB-V1 cells. 400,000 compounds, 3.4% hits. Potency, µM (top dose mostly 46.1 µM), actives largely listed as cytotoxic. KB-V1 MDR cells viability, CellTiter-Glo, 72 h; also: nearly all actives have a fitted effect of over 60% in size
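KB-V1 cells (P-gp-expressing MDR subline of KB-3-1) in phenol-red-free DMEM with 10% FBS were exposed to library compounds over a concentration series for 72 h at 37 degrees C. Viability read by CellTiter-Glo luminescence; concentration-effect curves fitted after normalization.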
Numbers stand for hits; 0 = inactive; ? = inconclusive; - = no result shown. Calls follow the shape of the dose curve; as a rule, active = well fitted curve in the direction sought with a large enough effect; inconclusive = small, poorly fitted or top-dose-only effect, or another doubt; inactive = no such curve, though single readings can be large; an effect the other way counts as inactive or inconclusive.

SMILES	HT1080 IDH1KD tx	TDP1 cell noCPT	DT40 TDP1 CPT	KB-3-1 tox	HT1080-NT tox	KB-V1 cytotox
COC(=O)c1ccc(Cn2c(C)c(C(=O)NCc3ccco3)sc2=O)o1	0	0	0	0	0	0
O=C1c2cccc(-c3ccc(C(F)(F)F)cc3)c2C2CCCCN12 (centres undefined)	?	?	?	0	0	0
COC(=O)c1ccc(NC(=O)c2ccc3nccnc3c2)cc1	0	29µM	0	0	0	0
CCOCCc1nn2c(=O)cc(COC(=O)Cc3ccccc3)nc2s1	-	0	0	0	-	0
CSc1cccc(NC(=O)c2ccc3c(c2)CCCN3S(C)(=O)=O)c1	-	?	16µM	0	-	?
O=C(CSc1nc2sc3c(c2c(=O)[nH]1)CCCC3)Nc1ccccc1F	-	?	?	0	-	0
O=C(Nc1cccc(-c2cccc(Cl)c2)c1)C1CCN(CC2CCOC2)CC1 (centres undefined)	?	?	?	?	18µM	0
Cc1ccc(C2C(N)C(=O)N2c2ccc(C)cc2)cc1 (centres undefined)	0	0	0	0	0	0
C=C(C)C(=O)N1CC2(CC(c3cccc(NC(=O)CC)c3)=NO2)C[C@H]1C(N)=O (some centres undefined)	0	0	0	0	0	0
C/C(=N\NC(=O)C1CC1c1ccccc1)c1ccc(C)s1 (centres undefined)	0	0	?	0	0	0
CCc1ccc(OCC(=O)NNC(=S)NC(=O)C2CCCCC2)c(Br)c1	0	?	?	?	0	0
O=S(=O)(c1ccc(Cl)cc1)N1CCC2(CC1)OCCN2S(=O)(=O)c1cccs1	0	18µM	?	0	0	?
Cc1c(-n2cc(C(=O)c3cc(F)ccc3O)cc(C#N)c2=O)c(=O)n(-c2ccccc2)n1C	0	0	0	0	0	0
Cc1ccc(-c2cn3nc(N4CCCC(C(=O)Nc5ccc(F)cc5)C4)sc3n2)cc1 (centres undefined)	-	18µM	16µM	0	-	0
COc1cc(/C=C(/C#N)C(=O)NCCc2c[nH]c3ccccc23)ccc1OCc1ccccc1F	0	?	12µM	?	0	?
Fc1ccccc1COc1ccccc1/C=N/Nc1nc(N2CCCC2)nc(N2CCCC2)n1	0	21µM	?	0	0	?
O=C1NC(=S)NC(=O)C1=Cc1ccccc1C(=O)O	0	0	0	0	0	0
Cc1ccc(Sc2c(C=O)c3ccccc3n2C)cc1	?	?	?	23µM	?	?
O=[N+]([O-])c1ccc(N/N=C/c2ccc(O)c(O)c2O)c(S(=O)(=O)N2CCOCC2)c1	0	?	4.1µM	0	0	0
O=S(=O)(NCC(c1ccco1)N1CCN(c2ccc(F)cc2)CC1)c1ccc(F)cc1 (centres undefined)	0	?	23.1µM	0	0	14.6µM
CCN1CCCC1CNC(=O)c1cc2c(C)nc3ccccc3c2o1 (centres undefined)	0	0	0	0	0	?
CCc1ccccc1NC(=O)CSc1nc2c(oc3ccccc32)c(=O)n1-c1ccccc1F	-	18µM	?	-	-	-
O=C(CSc1nc(-c2ccc(Cl)cc2)cs1)Nc1cccc([N+](=O)[O-])c1	?	16µM	?	?	16µM	?
Nc1ncnc2c1ncn2[C@@H]1O[C@H](CNCC#Cc2ccccc2)[C@@H](O)[C@H]1O	0	?	?	0	0	0
CCOc1ccc(CCNC(=O)Cn2c(-c3cccs3)cc3cc(F)ccc32)cc1OCC	-	13µM	11.6µM	6.51µM	-	?
CC(N)c1csc(Nc2nccc(C(F)(F)F)n2)n1 (centres undefined)	0	?	0	0	0	0
